ARNT TACC3 PPI: disruptors of ARNT/TACC3 protein interaction, primary screen, biochemical, AlphaScreen, single concentration. actives 0.66% (n = 390,000). Transforming acidic coiled-coil-containing protein 3 (Homo sapiens), Q9Y6A5. AlphaScreen His-ARNT PAS-B/GST-TACC3 binding, luminescence; TACC3 fragment carries E629A point mutation. inhibition, % at 9.99 µM;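 active = mean inhibition of replicates at least 50% and at least half of replicates each reaching 50%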
Casp6 inh: human caspase-6 inhibitors, primary screen, biochemical, VEID-R110 fluorescence, single point, set 2. actives 0.53% (n = 350,000). P55212. inhibition, % at 12.5 µM. AID 686996, 2013. purified caspase-6, Z-VEID-R110 cleavage fluorescence;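 active = mean inhibition across replicates at least about 35%, with every replicate also reaching that limit, limit read from the data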
Target sequence (P55212 24-179 limits assumed): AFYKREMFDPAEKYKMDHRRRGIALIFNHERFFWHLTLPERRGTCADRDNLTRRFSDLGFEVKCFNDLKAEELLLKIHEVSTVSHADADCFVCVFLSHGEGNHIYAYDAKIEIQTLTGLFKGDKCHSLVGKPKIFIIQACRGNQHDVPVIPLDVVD
Target sequence (P55212 194-293 limits assumed): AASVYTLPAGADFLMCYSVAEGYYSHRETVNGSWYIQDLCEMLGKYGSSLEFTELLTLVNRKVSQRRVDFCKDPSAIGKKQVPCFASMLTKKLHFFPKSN
NSD2 HMT inh: NSD2 histone methyltransferase inhibitors, primary screen, biochemical, AlphaScreen, single concentration, set 2; NSD2 peptide methylation, 120 min; inhibition, % at 12.5 µM; actives 0.54% (n = 310,000); AID 743445, 2014; in the data active = inhibition above about 50%
PfHsp90 yeast 2: growth inhibition of PfHsp90-expressing yeast, primary screen, antimalarial PfHsp90 inhibitor project, S. cerevisiae, BacTiter-Glo luminescence, single point, set 2. BacTiter-Glo ATP, 48 h; yeast lacking PDR1 and PDR3 efflux regulators. inhibition, % at 9.4 µM. actives 0.32% (n = 310,000). AID 504621, 2011;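 active = every replicate shows inhibition above about 80%, whatever the replicate mean, limit read from the data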
SIRT5 inh: SIRT5 desuccinylase inhibitors, primary screen, biochemical, fluorescence imaging, single point, set 5. AID 652115, 2013. actives 1.1% (n = 330,000). Purified SirT5, succinyl-peptide AMC, trypsin-coupled fluorescence. inhibition, % at 15 µM; in the data active = inhibition above about 15%
ARNT Alpha ctr-1: AlphaScreen signal interference compounds, dose response, artefact control for ARNT-TACC3 interaction inhibitor project, biochemical, luminescence, cherry-pick; shares compounds with ARNT TACC3 PPI; His-ARNT PASB-GST AlphaScreen artifact counter-screen; AC50, µM (series often up to 68 µM); actives 50% (n = 1,200); AID 651705, 2012;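 active = every separate test run was called active for a drop in luminescence, with AC50 within twice the top valid dose, actives reach about 71 µM in these data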
ARNT Alpha ctr-2: AlphaScreen signal interference by compounds, dose response, artefact control for ARNT/TACC3 disruptor project, biochemical, dual-tagged ARNT, dry powder; shares compounds with ARNT TACC3 PPI; Dual-tagged His-ARNT PASB-GST AlphaScreen artifact counter-screen; AC50, µM; actives 70% (n = 45); AID 720564, 2013;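 active = luminescence drop, with half-maximal potency fitted within twice the sample's top valid dose, cut at about 70 µM in these data; inactive = the rest, including signal moving the wrong way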
Numbers stand for hits; – = inactive; · = not tested or not shown; + = active, no number. Sampled rows, rich in hits. Any-hit rate of the full collection: about 2.1%.

SMILES	ARNT TACC3 PPI	Casp6 inh	NSD2 HMT inh	PfHsp90 yeast 2	SIRT5 inh	ARNT Alpha ctr-1	others
Cc1ccc(-n2c(-c3ccc(Br)cc3)c[n+]3c2CCc2ccc4cccnc4c2-3)cc1	58.8	·	–	–	·	–
O=C(O)c1cccc(S(=O)(=O)Nc2ccc([N+](=O)[O-])cc2O)c1	–	–	–	–	–	·
O=C(CSc1cccc2cccnc12)Nc1ccc(S(=O)(=O)N2CCOCC2)cc1	74.2	–	–	–	–	32.9µM
C=CCn1c(O)c(N=Nc2ccccc2)c2ccccc21	–	–	–	–	–	·
Cc1ccc(S(=O)(=O)N[C@@H]2CCCN(Cc3ccc(OCCO)cc3)C2)cc1	–	–	·	·	·	·
CCc1cc2c(=O)[nH]c(-c3ccccn3)nc2s1	76.4	–	–	–	–	50.8µM	ARNT Alpha ctr-2=16.8
COc1ccc(-c2cnc3c(c2)C(=O)N([C@@H](C)CO)C[C@H](C)[C@@H](CN(C)Cc2cccnc2)O3)cc1	108	–	·	·	–	–
COc1cccc(NC(=O)N2CC3(C2)[C@H](c2ccccc2)[C@H](CO)N3C(=O)C2CC2)c1	·	–	·	·	–	·
CN(C)CCNc1nc(-c2ccccc2)nnc1C(F)(F)F	–	·	–	–	·	·
O=C(Nc1nc(-c2ccccn2)cs1)c1ccco1	59.0	–	–	–	–	26.1µM	ARNT Alpha ctr-2=9.78
Cc1ccc(CNC(=S)N2CCOCC2)cc1	–	–	–	–	–	·
Oc1ccc(Cl)cc1CNc1cccc2cccnc12	64.5	83.9	–	–	–	–
c1ccc(Nc2nc(-c3ccccn3)cs2)cc1	65.9	·	–	–	·	48.5µM
CC1CCN(S(=O)(=O)c2ccc(C(=O)Nc3nnc(-c4ccno4)o3)cc2)CC1	·	·	·	·	·	·	ARNT Alpha ctr-2=–
C[C@@H]1CCCCO[C@@H](CN(C)C(=O)Nc2ccc3c(c2)OCO3)[C@@H](C)CN([C@@H](C)CO)C(=O)c2cc(N(C)C)ccc2O1	54	–	·	·	–	–
C[C@H]1CN([C@@H](C)CO)S(=O)(=O)c2ccc(C#CC3(O)CCCC3)cc2O[C@@H]1CN(C)C(=O)c1cccnc1	–	–	·	·	–	·
C[C@@H]1CN([C@H](C)CO)C(=O)Cc2cc(NC(=O)c3ccncc3)ccc2O[C@H]1CN(C)Cc1ccc(Cl)c(Cl)c1	·	–	·	·	–	·
CCN1CCN(CCCNC(=O)CS(=O)(=O)Cc2nc(-c3ccccc3C)oc2C)CC1	–	–	–	–	–	·
C[C@H](CO)N1C[C@H](C)[C@H](CN(C)Cc2ccccn2)Oc2ncc(C#CC3(O)CCCC3)cc2C1=O	·	–	·	·	–	·
CCC(=O)NC(c1ccc(OC)cc1)c1c(O)ccc2ccccc12 (stereo unspecified)	·	–	–	–	–	·
CN(C)CCN(C(=O)c1ccc2c(c1)CCCC2)c1nc2cc3c(cc2s1)OCCO3	52.2	–	–	–	–	23.7µM
CC(=O)c1c(C)[nH]c(C(=O)Nc2cc(C)ccc2C)c1C	·	–	·	–	–	·
CCCC(=O)Nc1ccc2c(c1)C(=O)N(C)C[C@@H](OC)[C@@H](C)CN(CC1CCCC1)[C@H](C)CO2	–	–	·	·	–	·
O=C(O)c1ccc2c(c1)C1C=CCC1C(c1ccncc1)N2 (stereo unspecified)	–	–	–	–	–	·
N#Cc1ccc(C(=O)Nc2nnc(-c3ccccn3)o2)cc1	54.4	–	–	–	–	–
C=CCN1C(=O)[C@@]2(O[C@@H](CCn3cc([C@H](O)c4ccccc4)nn3)[C@H]([Si](C)(C)c3ccc(OC)cc3)[C@H]2C)c2cc(N3C(=O)c4cccc5cccc3c45)ccc21	–	–	·	·	–	·
C/C=C/c1ccc([C@H]2[C@@H](CNC(=O)CC)N(Cc3ccccn3)[C@H]2CO)cc1	46.6	·	·	·	·	–
COc1ccc(-c2nnc(SCC(=O)NC3CC3)o2)cc1	+	–	–	–	–	–
Cc1cccc(NC(=O)Cn2nnc3sc4c(c3c2=O)CC(C)(C)OC4)c1	·	–	–	·	–	·

Compound activity (PubChem BioAssay)
